The full ranking holds about 33,000 sequences; the median of “E-score (-0.5 to 0.5)” is about -0.013, and the highest 2% start at about 0.3. Shown is part of a subset that was picked to be rich in the highest values.
Biological target: T1, Msn1 (UniProt P22148)
T1 sequence: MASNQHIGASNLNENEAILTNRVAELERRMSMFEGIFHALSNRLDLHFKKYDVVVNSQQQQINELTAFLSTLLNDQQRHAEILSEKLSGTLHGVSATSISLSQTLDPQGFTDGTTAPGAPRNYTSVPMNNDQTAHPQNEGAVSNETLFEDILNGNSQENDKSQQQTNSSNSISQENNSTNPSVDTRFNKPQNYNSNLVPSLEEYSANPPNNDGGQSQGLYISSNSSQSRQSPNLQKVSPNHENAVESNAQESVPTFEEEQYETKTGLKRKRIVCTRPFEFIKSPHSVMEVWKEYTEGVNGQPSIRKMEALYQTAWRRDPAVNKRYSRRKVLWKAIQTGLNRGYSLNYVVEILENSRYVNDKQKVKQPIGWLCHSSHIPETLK
Assay: PBM E-score (8-mer binding enrichment) (E-score (-0.5 to 0.5)); higher = stronger / more preferred TF binding
Details: protein concentration: 200 nM; construct: GST-full length
Experimental: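 Universal 'all 10-mer' protein binding microarrays (Agilent AMADID 015681) probed with GST-tagged S. cerevisiae TFs (full-length or DBD) made by in vitro transcription/translation (PURExpress), about 100-200 nM. Bound TF was detected with fluorescent anti-GST. Each ungapped 8-mer (which stands for itself and its reverse complement) is scored by the PBM enrichment score (E-score), a modified Wilcoxon-Mann-Whitney statistic from -0.5 to +0.5, computed with the Universal PBM Analysis Suite. Scale: above 0.35 generally sequence-specific binding.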

Row | Sequence | PBM E-score
1 | TCCGACAA | 0.372
2 | ACGGTTCT | -0.0415
3 | ATTATAAA | 0.17
4 | ACATTTAG | 0.279
5 | AATCTACA | 0.058
6 | AAATGAGT | 0.0295
7 | CCGGACAC | 0.288
8 | AACGACAT | 0.417
9 | ACAACGGG | 0.161
10 | TCACAAAA | 0.119
11 | CGAAGATC | -0.0505
12 | GAAATGGA | -0.0913
13 | CTCCTTCA | -0.3
14 | ACGTGTCT | 0.16
15 | ATGGACCC | -0.0808
16 | TAGGGAGA | -0.215
17 | CTCCTAAC | -0.278
18 | CTTCGTCC | -0.0108
19 | CCTGAACG | -0.104
20 | GCGCGCGA | 0.0948
21 | ACTGGCAA | 0.0309
22 | CAAAGTTG | 0.101
23 | GACAAGAA | 0.374
24 | GCTCCCAC | -0.135
25 | AGTATGTA | -0.0186

Row | Sequence | PBM E-score
26 | GTGTCCGA | 0.37
27 | CAGAACAC | -0.0663
28 | ATAAAGTG | 0.154
29 | TCTGGAAA | -0.0457
30 | AATTCAGG | 0.109
31 | AGTTTTTC | 0.0155
32 | GGGTGTCA | -0.0869
33 | ACATTGGC | -0.0178
34 | CTCCGGAC | 0.224
35 | AGGACAAC | 0.436
36 | CACTGCCG | 0.0826
37 | GTGTCAAA | 0.096
38 | TATAGACA | 0.405
39 | GCAGAGGC | -0.241
40 | GGTCCGGA | 0.216
41 | ACTGTCGG | -0.0418
42 | ATGAGACC | -0.0403
43 | GTGGACGA | 0.18
44 | CCGGGACC | -0.159
45 | AGCGACAA | 0.301
46 | CAAGCGTA | -0.0459
47 | ACAAATGT | 0.446
48 | TTACATAA | 0.0155
49 | CTGGGACC | -0.269
50 | ACCTTCCA | -0.119

Row | Sequence | PBM E-score
51 | CCCTTACC | -0.181
52 | GACATTCC | 0.456
53 | ATGTCGCA | 0.38
54 | ACACGGAG | 0.00035
55 | AAAGTCGT | 0.223
56 | CACCAACG | 0.185
57 | AATGGACA | 0.438
58 | ACTAGGAC | 0.426
59 | AAGTACAT | 0.356
60 | CCTGTCCA | 0.156
61 | GTTTAATA | 0.315
62 | CGAATAAC | 0.0021
63 | AACATAAC | 0.0281
64 | ATATTGCC | 0.0437
65 | TTTACAAA | 0.12
66 | AAATGTAC | 0.371
67 | CACTACCG | -0.181
68 | GCGGACAA | 0.44
69 | AAGCGAGA | -0.127
70 | CAAGCGCA | 0.185
71 | GTATGACA | 0.294
72 | GTGGTACA | 0.13
73 | ACATGTCT | 0.436
74 | CGGACACC | 0.112
75 | ATGTACAG | 0.185

Row | Sequence | PBM E-score
76 | GTTGATTA | 0.135
77 | GAAGTCCC | -0.0665
78 | TATGGAAA | 0.071
79 | ACAAACGT | 0.244
80 | AAGCTCGT | 0.0392
81 | GTAGTACA | 0.167
82 | GTCGGGTA | 0.0767
83 | AGGCACCC | -0.241
84 | AATTCTCT | -0.229
85 | ATGAGCAT | 0.017
86 | CACGGACA | 0.455
87 | ATAAAGTA | 0.243
88 | AGGTACAG | 0.00868
89 | AAGCGCTA | -0.0275
90 | ATTCGTCG | 0.0922
91 | GCCCGCAA | -0.0655
92 | CCCTGCAG | -0.245
93 | GGTTTGTA | 0.0228
94 | CGAGCTAG | -0.0663
95 | ACACAAAA | 0.296
96 | ATGTCTCC | 0.302
97 | AAATCTCC | -0.234
98 | AGACATTA | 0.429
99 | GCACAAAC | 0.0596
100 | CTCAGACA | 0.317

Row | Sequence | PBM E-score
101 | AGCACATG | -0.0192
102 | GTTGGATA | 0.0207
103 | AAGACAGA | 0.216
104 | TCAGGACA | 0.461
105 | ACATTTCA | 0.363
106 | AAGGGCAG | -0.102
107 | ACTAGGAG | -0.201
108 | ACATGTCA | 0.358
109 | ACCGGTAA | -0.0138
110 | GTTGTCAA | 0.0641
111 | ATATGACA | 0.304
112 | CGGACGAC | -0.0607
113 | AACTTGTA | 0.107
114 | CTCTTGTC | 0.339
115 | CACATGTA | 0.121
116 | CTAAGCCC | -0.154
117 | CGTTGCAG | -0.0934
118 | ACACGACA | 0.225
119 | AAGAGGGT | -0.12
120 | AATTGTAC | 0.365
121 | AGGTCCGG | 0.041
122 | AACGCTAA | -0.0499
123 | ATTAGTCA | 0.0896
124 | GCACAAGA | -0.0415
125 | ACATTTCG | 0.241

Row | Sequence | PBM E-score
126 | GTTTAAAA | 0.0898
127 | CGCTAGGA | -0.0538
128 | ATAAGGAC | 0.369
129 | CTACGAAC | 0.0953
130 | AAGACAGT | 0.0956
131 | CCTGCCAA | -0.125
132 | GACATTTA | 0.474
133 | CGCTGACA | 0.314
134 | AGGATGTA | -0.0489
135 | GGGACGAA | 0.187
136 | AAAGACAA | 0.418
137 | ATACAATA | 0.114
138 | ATAGGTAC | 0.199
139 | CACAATGG | 0.0832
140 | ACTGAAGC | -0.0558
141 | GAAAAGGC | -0.0462
142 | ATGGGACG | -0.188
143 | GAATGTCA | 0.373
144 | AGCAGTTG | -0.0796
145 | AGCATGTG | -0.0619
146 | ACACATTC | 0.11
147 | TATGTGAA | -0.121
148 | ACTCAAAG | 0.0435
149 | GAGGCGCC | -0.178
150 | GGGGTGCA | -0.0694

Row | Sequence | PBM E-score
151 | CCTGGACC | 0.0101
152 | CAATGTCA | 0.262
153 | ACCCGCGC | 0.0994
154 | CCTTTGCC | -0.104
155 | CCATATCA | 0.0259
156 | CGTGGACA | 0.408
157 | CTTTAATA | 0.193
158 | AGACATGA | 0.226
159 | CCCTAGTA | -0.0771
160 | CGATGTAC | 0.169
161 | GACACAAA | 0.395
162 | ACATACAG | 0.167
163 | GTACATTA | 0.278
164 | CCAAATCG | -0.101
165 | AGGTCCAC | -0.067
166 | TAAAGATA | 0.0041
167 | ACATAAAG | 0.224
168 | CCATTTCA | -0.106
169 | CGATACCG | -0.0866
170 | GCGATCAA | -0.0507
171 | GACATGCC | 0.337
172 | ACACAAGC | 0.0155
173 | AATTAGCG | 0.0486
174 | GTCCCACA | 0.319
175 | ACGACACT | 0.123

Source: the supplement of paper PMC3334620
